PubChem BioAssay (Tox21)
Records with an inconclusive call do not appear. Where a call stands in place of a potency, no number is given. A number with no mark means an inactive call. Active and inactive are the calls of the source. Unless noted, the call rests on the fitted dose curve; in most records, active means well fitted curve in the direction sought with a large enough effect in the repeat runs; inconclusive means weak or mixed curves; inactive means no such curve, though single readings can be large; an effect the other way counts as inactive or inconclusive.

How the values were obtained:
[1] = qHTS assay to identify small molecule antagonists of the estrogen related receptor (ERR) signaling pathway from Tox21 library - cell viability counter screen (AID 1224834); further: nearly all actives have a fitted effect of over 30% in size; further: potency means the concentration at half of the fitted maximal effect
In short: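 CellTiter-Fluor fluorescence, read after 30 min at 37 C, measures viability of ERR cells. Cells plated at 2,000/well and incubated 6 h before pin-tool compound addition, then exposed 17.5 hours at 37 C.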

[2] = target: Luciferin 4-monooxygenase (Photinus pyralis) (UniProt P08659); test: qHTS assay to identify small molecule inhibitors of firefly luciferase (AID 1224835); further: nearly all actives have a fitted effect of over 25% in size; further: potency means the concentration at half of the fitted maximal effect; on activity change, negative = inhibition: series mostly up to about 120 µM
Luciferin 4-monooxygenase (Photinus pyralis), sequence (P08659 whole entry, looked up): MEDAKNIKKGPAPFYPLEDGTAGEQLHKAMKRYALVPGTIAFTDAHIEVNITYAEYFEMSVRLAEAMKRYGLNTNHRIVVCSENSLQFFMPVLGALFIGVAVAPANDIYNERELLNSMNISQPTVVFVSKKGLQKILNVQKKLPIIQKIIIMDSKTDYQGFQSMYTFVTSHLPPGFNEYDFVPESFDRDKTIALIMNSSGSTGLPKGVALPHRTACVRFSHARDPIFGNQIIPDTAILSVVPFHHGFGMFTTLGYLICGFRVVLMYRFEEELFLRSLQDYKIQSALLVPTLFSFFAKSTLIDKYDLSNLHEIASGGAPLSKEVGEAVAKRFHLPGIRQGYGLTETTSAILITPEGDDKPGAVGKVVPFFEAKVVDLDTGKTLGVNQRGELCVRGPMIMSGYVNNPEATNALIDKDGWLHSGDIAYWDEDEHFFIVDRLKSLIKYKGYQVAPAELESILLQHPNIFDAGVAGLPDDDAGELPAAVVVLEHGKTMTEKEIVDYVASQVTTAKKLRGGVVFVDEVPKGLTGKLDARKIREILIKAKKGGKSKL
In short: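 Quantitative HTS format; KM concentrations of both substrates. Purified P. pyralis FLuc activity quantified from luminescence images.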

[3] = qHTS assay to identify small molecule agonists of the constitutive androstane receptor (CAR) signaling pathway - cell viability counter screen (AID 1224836); further: nearly all actives have a fitted effect of over 45% in size; further: potency means the concentration at half of the fitted maximal effect; on viability change, negative = cytotoxic: series mostly up to about 92 µM
In short: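 Counter screen multiplexed with the CAR reporter readout: HepG2 cells co-transfected with hCAR and the CYP2B6-2.2kb construct receive a 15-concentration compound series and 0.75 uM PK11195 (final), then CellTiter-Fluor fluorescence is read after 23 h.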

[4] = target: Nuclear receptor subfamily 1 group I member 3 (Homo sapiens) (UniProt Q14994); test: qHTS assay to identify small molecule antagonists of the constitutive androstane receptor (CAR) signaling pathway (AID 1224838);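 further: HepG2 cells stably expressing hCAR with CYP2B6 luciferase reporter stimulated by CITCO; nearly all actives have a fitted effect of over 40% in size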; further: potency means the concentration at half of the fitted maximal effect
Nuclear receptor subfamily 1 group I member 3 (Homo sapiens), sequence (Q14994 whole entry, looked up): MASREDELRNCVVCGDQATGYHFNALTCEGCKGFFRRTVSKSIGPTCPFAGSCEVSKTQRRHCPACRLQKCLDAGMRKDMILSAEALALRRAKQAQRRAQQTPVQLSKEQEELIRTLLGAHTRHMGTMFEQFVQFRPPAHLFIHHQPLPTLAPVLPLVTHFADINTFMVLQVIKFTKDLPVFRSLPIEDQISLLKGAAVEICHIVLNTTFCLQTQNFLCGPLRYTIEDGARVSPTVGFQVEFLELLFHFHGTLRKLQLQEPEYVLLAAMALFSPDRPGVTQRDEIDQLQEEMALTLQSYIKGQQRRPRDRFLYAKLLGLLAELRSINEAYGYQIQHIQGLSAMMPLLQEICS
In short: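 Antagonism measured as luciferase signal (ONE-Glo, 30 min, room temperature) in CAR-stimulated cells: HepG2-CYP2B6-hCAR double-stable line exposed 24 hr at 37 C to compound in a 15-point series plus 50 nM CITCO.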

[5] = target: Nuclear receptor subfamily 1 group I member 3 (Homo sapiens) (UniProt Q14994); test: qHTS assay to identify small molecule agonists of the constitutive androstane receptor (CAR) signaling pathway (AID 1224839); further: nearly all actives have a fitted effect of over 15% in size; further: potency means the concentration at half of the fitted maximal effect; on activation: series mostly up to about 92 µM
In short: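 A 15-concentration quantitative screen uses HepG2 cells co-transfected stably with human CAR and CYP2B6-2.2kb reporter. Treatment lasts 24 h with 0.75 uM PK11195 final present; ONE-Glo luminescence is the signal.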

[6] = qHTS assay to identify small molecule antagonists of the estrogen related receptor signaling pathway with the pleiotropic PPARgamma coactivator (PGC) from Tox21 10K library - cell viability counter screen (AID 1224840; active means well fitted cell-killing curve with a large enough effect in the repeat runs, not every such curve was filed as active; further: nearly all actives have a fitted effect of over 40% in size; further: potency means the concentration at half of the fitted maximal effect)
In short: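 Counter-screen for cytotoxicity: after 17.5 h compound exposure at 37 C, CellTiter-Fluor reagent added to PGC/ERR cells for 30 min and fluorescence read. Cells were seeded at 2,000 per well 6 h before dosing.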

[7] = qHTS assay to identify small molecule antagonists of the estrogen related receptor signaling pathway with the pleiotropic PPARgamma coactivator (PGC) from Tox21 10K library (AID 1224841; call rule not given here; further: actives are mostly falling curves and most rising ones were filed inactive; nearly all actives have a fitted effect of over 50% in size; further: potency means the concentration at half of the fitted maximal effect; on activity, negative = inhibition: series mostly up to about 92 µM)
In short: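 Luminescence (One-Glo, 30 min at room temperature) after 18 h compound treatment at 37 C of PGC/ERR reporter cells plated at 2,000 cells/well and settled 6 h beforehand.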

[8] = qHTS assay to identify small molecule agonists of the estrogen related receptor signaling pathway with the pleiotropic PPARgamma coactivator (PGC) from Tox21 10K library (AID 1224842); further: nearly all actives have a fitted effect of over 15% in size
In short: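 PGC/ERR reporter cells (NTP line) were seeded 2,000 per well, rested 6 h at 37 C/5% CO2, then pin-dosed with compounds in DMSO for 18 h at 37 C; luciferase read by One-Glo luminescence after 30 min at room temperature.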

[9] = qHTS assay to identify small molecule agonists of H2AX - cell viability counter screen (AID 1224847; calls by dose curve; further: nearly all actives have a fitted effect of over 30% in size; further: potency means the concentration at half of the fitted maximal effect; on activity change, negative = cytotoxicity: top concentration of the series differs between compounds)
In short: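 We seed wild-type CHO-K1 cells overnight, treat them for 3 hr at 37C with compounds in 15-concentration series, and quantify remaining viability by CellTiter-Glo luminescence.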

[10] = qHTS assay to identify small molecule antagonists of the constitutive androstane receptor (CAR) signaling pathway - cell viability counter screen (AID 1224837); further: nearly all actives have a fitted effect of over 45% in size; further: potency means the concentration at half of the fitted maximal effect; on activity change, negative = cytotoxicity: series mostly up to about 92 µM
In short: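 Cytotoxicity counter-screen: CellTiter-Fluor fluorescence after 23 h compound exposure (15-point qHTS) in double-stable HepG2-CYP2B6-hCAR cells, with 50 nM CITCO added.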

[11] = qHTS assay to identify small molecule agonists of the hypoxia (HIF-1) signaling pathway - cell viability counter screen (AID 1224844; calls by dose curve; further: nearly all actives have a fitted effect of over 50% in size; further: potency means the concentration at half of the fitted maximal effect)
In short: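 Cytotoxicity measured by CellTiter-Glo ATP luminescence in the wells also read for beta-lactamase signal. Cells were HRE-bla ME-180 (2,000/well, 0.5% dialyzed FBS), exposed to compounds for 17 h at 37C.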

[12] = qHTS assay to identify small molecule agonists of H2AX (AID 1224845; active means well fitted activation curve with a large enough effect in the signal ratio in the repeat runs, not every such curve was filed as active; the % refers to the signal ratio)
In short: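 Wild-type CHO-K1 cells plated overnight, then exposed 3 hr at 37C to compounds at 15 concentrations (0.76% DMSO). Lysed, then HTRF anti-pH2AX(S139)-cryptate/anti-H2AX-d2 detection after 24 hr at room temperature; emissions 665 and 620 nm.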

[13] = qHTS assay to identify small molecule agonists of the hypoxia (HIF-1) signaling pathway (AID 1224846; active means well fitted activation curve with a large enough effect in the signal ratio in the repeat runs, not every such curve was filed as active; the % refers to the signal ratio)
In short: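 Compounds added to ME-180 cells carrying hypoxia-response-element beta-lactamase reporter (0.5% dialyzed FBS, 5 h preplating), 17 h at 37C; agonist activity detected by CCF4-AM B/G FRET read-out.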

[14] = target: Thyrotropin receptor (Homo sapiens) (UniProt P16473); test: qHTS assay to identify small molecule agonists of the thyroid stimulating hormone receptor (TSHR) signaling pathway (AID 1224843; calls by dose curve; further: nearly all actives have a fitted effect of over 45% in size; further: potency means the concentration at half of the fitted maximal effect)
Thyrotropin receptor (Homo sapiens), sequence (P16473 whole entry, looked up): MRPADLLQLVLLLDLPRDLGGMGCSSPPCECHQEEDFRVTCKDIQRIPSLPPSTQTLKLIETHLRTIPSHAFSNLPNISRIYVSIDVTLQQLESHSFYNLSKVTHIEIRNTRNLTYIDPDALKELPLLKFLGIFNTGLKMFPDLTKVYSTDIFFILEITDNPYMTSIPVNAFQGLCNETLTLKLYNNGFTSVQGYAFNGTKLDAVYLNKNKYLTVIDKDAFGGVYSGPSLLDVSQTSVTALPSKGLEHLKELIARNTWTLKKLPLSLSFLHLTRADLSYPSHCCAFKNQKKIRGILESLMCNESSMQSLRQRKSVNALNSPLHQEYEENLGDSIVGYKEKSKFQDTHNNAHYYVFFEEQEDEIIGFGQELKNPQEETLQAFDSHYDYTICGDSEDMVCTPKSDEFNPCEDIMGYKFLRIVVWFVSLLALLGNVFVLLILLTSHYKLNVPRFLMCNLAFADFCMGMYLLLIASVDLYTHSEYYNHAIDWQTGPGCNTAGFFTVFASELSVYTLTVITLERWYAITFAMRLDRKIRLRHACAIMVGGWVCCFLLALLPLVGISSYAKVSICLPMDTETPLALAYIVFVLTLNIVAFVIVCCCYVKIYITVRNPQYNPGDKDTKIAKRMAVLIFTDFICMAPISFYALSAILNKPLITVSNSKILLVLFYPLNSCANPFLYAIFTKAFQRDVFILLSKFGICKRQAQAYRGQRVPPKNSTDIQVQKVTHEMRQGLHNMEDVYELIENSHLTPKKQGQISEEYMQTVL
In short: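 Compounds are titrated over 15 concentrations, in triplicate, onto TSHR-HEK293 cells seeded at 800/well. Plates sit 30 min at room temperature before cAMP-d2 and anti-cAMP cryptate are added; signal is read after a further hour.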

[15] = qHTS assay to identify small molecule antagonists of the estrogen related receptor (ERR) signaling pathway from Tox21 library (AID 1224848); further: nearly all actives have a fitted effect of over 50% in size; further: potency means the concentration at half of the fitted maximal effect
In short: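 First, 2,000 ERR cells per well were plated and held 6 h at 37 C/5% CO2. Next, compounds in DMSO were pinned in and left 18 h at 37 C. Finally, ONE-Glo was added and luminescence read after 30 min at room temperature.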

COc1cccc(-c2ccc(/C=C\CN3CCCCCC3)cc2Cl)c1
Potency [1]: inactive
Potency [2]: inactive
Potency [3]: inactive
Potency [4]: inactive
Potency [5]: inactive
Potency [6]: 54.2 µM (active)
Potency [7]: inactive
Potency [8]: inactive
Potency [9]: 89.3 µM (active)

C/C(=N\[Si](C)(C)C)O[Si](C)(C)C
Potency [1]: inactive
Potency [2]: inactive
Potency [3]: inactive
Potency [10]: inactive
Potency [4]: inactive
Potency [5]: inactive
Potency [6]: inactive
Potency [11]: inactive
Potency [12]: inactive
Potency [13]: inactive
Potency [9]: inactive

Cc1cc(Br)ccc1NC(=O)CCl
Potency [1]: 19.3 µM (active)
Potency [2]: inactive
Potency [3]: 48.6 µM (active)
Potency [10]: 54.5 µM (active)
Potency [4]: 68.6 µM (active)
Potency [5]: inactive
Potency [7]: 6.11 µM (active)
Potency [8]: inactive
Potency [14]: inactive
Potency [11]: 21.9 µM (active)
Potency [9]: inactive
Potency [15]: 15.4 µM (active)

CCCCCCCCCCCC(=O)Cl
Potency [1]: inactive
Potency [2]: 39.9 µM (active)
Potency [3]: inactive
Potency [4]: inactive
Potency [5]: inactive
Potency [14]: inactive
Potency [12]: inactive
Potency [13]: inactive
Potency [9]: inactive

CCn1c2ccccc2c2ccccc21
Potency [1]: inactive
Potency [2]: inactive
Potency [3]: inactive
Potency [10]: inactive
Potency [4]: inactive
Potency [5]: 27.3 µM (active)
Potency [14]: inactive
Potency [11]: inactive
Potency [12]: inactive
Potency [13]: inactive
Potency [9]: inactive

C=CC(=O)O[C@H]1C[C@@H]2CC[C@@]1(C)C2(C)C
Potency [1]: inactive
Potency [2]: inactive
Potency [3]: inactive
Potency [10]: inactive
Potency [5]: inactive
Potency [6]: inactive
Potency [8]: inactive
Potency [11]: inactive
Potency [13]: inactive
Potency [9]: inactive
Potency [15]: inactive

COc1ccc(OC)c(N=Nc2c(O)ccc3ccccc23)c1
Potency [1]: 24.3 µM (active)
Potency [2]: 6.33 µM (active)
Potency [3]: 30.6 µM (active)
Potency [10]: 24.3 µM (active)
Potency [4]: inactive
Potency [5]: 12.2 µM (active)
Potency [14]: inactive
Potency [11]: 38.9 µM (active)
Potency [12]: inactive
Potency [9]: 40.1 µM (active)
Potency [15]: inactive

O=C(O)CN(CCCN(CC(=O)O)CC(=O)O)CC(=O)O
viability change, negative = cytotoxic [1]: 11.6% [at 19 µM]
activity change, negative = inhibition [2]: 0.284% [at 23.6 µM]
viability change, negative = cytotoxic [3]: -21.6% [at 19 µM]
activity, negative = inhibition [4]: -21.7% [at 19 µM]
activation [5]: -1.05% [at 19 µM]
activation [14]: -0.184% [at 19 µM]
activity change, negative = cytotoxicity [11]: -18% [at 15.8 µM]
activation (H2AX phosphorylation) [12]: 1.1% [at 31.6 µM]
activation [13]: 1.13% [at 15.8 µM]
activity change, negative = cytotoxicity [9]: 0.112% [at 31.6 µM]

O=C1CCC(=O)N1
Potency [1]: inactive
Potency [2]: inactive
Potency [3]: inactive
Potency [6]: inactive
Potency [7]: inactive
Potency [8]: inactive
Potency [14]: inactive
Potency [11]: inactive
Potency [12]: inactive
Potency [13]: inactive
Potency [9]: inactive
Potency [15]: inactive

Brc1cc(Br)cc(Br)c1
Potency [1]: inactive
Potency [2]: inactive
Potency [3]: inactive
Potency [10]: inactive
Potency [5]: inactive
Potency [6]: inactive
Potency [7]: inactive
Potency [8]: inactive
Potency [14]: inactive
Potency [11]: inactive
Potency [13]: inactive
Potency [9]: inactive

C=C(C)CCO
Potency [1]: inactive
Potency [2]: inactive
Potency [3]: inactive
Potency [10]: inactive
Potency [14]: inactive
Potency [11]: inactive
Potency [12]: inactive
Potency [13]: inactive
Potency [9]: inactive

Cc1cc(C)c(O)c(C(C)(C)C)c1
Potency [1]: inactive
Potency [2]: inactive
Potency [3]: inactive
Potency [4]: inactive
Potency [5]: inactive
Potency [8]: inactive
Potency [11]: inactive
Potency [12]: inactive
Potency [13]: inactive
Potency [9]: 113 µM (active)

C1=CCCC1
Potency [1]: inactive
Potency [2]: inactive
Potency [3]: inactive
Potency [10]: inactive
Potency [14]: inactive
Potency [11]: inactive
Potency [12]: inactive
Potency [13]: inactive
Potency [9]: inactive

N#Cc1nc(Cl)c(Cl)c(Cl)c1Cl
Potency [1]: 27.3 µM (active)
Potency [2]: inactive
Potency [3]: 43.3 µM (active)
Potency [10]: 27.3 µM (active)
Potency [4]: 24.3 µM (active)
Potency [5]: inactive
Potency [7]: 12.2 µM (active)
Potency [8]: inactive
Potency [14]: 34.4 µM (active)
Potency [11]: 34.7 µM (active)
Potency [15]: 9.69 µM (active)

CCc1cccc(CC)c1
Potency [1]: inactive
Potency [2]: inactive
Potency [3]: inactive
Potency [10]: inactive
Potency [6]: inactive
Potency [8]: inactive
Potency [11]: inactive
Potency [12]: inactive
Potency [13]: inactive
Potency [9]: inactive
Potency [15]: inactive

C=CC(=O)OCCOC1C2CCC1C1CC=CC12 (configuration not stated)
viability change, negative = cytotoxic [1]: -4.69% [at 19 µM]
activity change, negative = inhibition [2]: -9.04% [at 23.6 µM]
viability change, negative = cytotoxic [3]: -2.57% [at 19 µM]
activity change, negative = cytotoxicity [10]: -0.771% [at 19 µM]
activation [14]: -1.28% [at 19 µM]
activity change, negative = cytotoxicity [11]: 4.59% [at 15.8 µM]
activation (H2AX phosphorylation) [12]: -0.772% [at 31.6 µM]
activation [13]: 0.329% [at 15.8 µM]
activity change, negative = cytotoxicity [9]: 1.49% [at 31.6 µM]

CCCC(C)C=O (configuration not stated)
Potency [1]: inactive
Potency [2]: inactive
Potency [3]: inactive
Potency [4]: inactive
Potency [5]: inactive
Potency [7]: inactive
Potency [8]: inactive
Potency [14]: inactive
Potency [11]: inactive
Potency [12]: inactive
Potency [13]: inactive
Potency [9]: inactive

C=CC(=O)OCC(Br)CBr (configuration not stated)
Potency [1]: inactive
Potency [2]: inactive
Potency [3]: inactive
Potency [10]: inactive
Potency [14]: inactive
Potency [12]: inactive
Potency [9]: inactive

CCOC(=O)[C@H](O)[C@@H](O)C(=O)OCC
Potency [1]: inactive
Potency [2]: inactive
Potency [3]: inactive
Potency [10]: inactive
Potency [4]: inactive
Potency [5]: inactive
Potency [6]: inactive
Potency [11]: inactive
Potency [12]: inactive
Potency [13]: inactive
Potency [9]: inactive
